Reference: PubChem BioAssay AID1159580 (chemical genetic matrix, 2015)
Out of some 5,500 compounds screened, about 2,000 (36%) were called active. Inconclusive results (about 18%) are left out. Cut-off read from the data, not from the text of the source: active = normalized growth mostly below about 0.91 (no sharp cut-off); inconclusive = no clear call, values can overlap the other calls; inactive = mostly above about 0.92. The list shows a part of the results.

Test: chemical genetic growth profiling, strain panel (AID 1159580);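 note: tested at 20 µM; growth read once vehicle control cultures reached saturation at 30 °C; 1 = growth at the plate median or of vehicle wells; lower values mean less growth of the strain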
Conditions: growth OD
[1] = S. cerevisiae deletion strains, locus YHR030C, strain SLT2, active compounds read low
[2] = S. cerevisiae deletion strains, locus YJL095W, strain BCK1, active compounds read low

Measured: normalized growth

CN[C@H]1C[C@@H](N)[C@H](O)[C@@H](O[C@@H]2O[C@H](CO)[C@@H]3OC4(O[C@@H]3[C@@H]2O)O[C@H](C(N)CO)[C@H](O)[C@H](O)[C@H]4O)[C@@H]1O (stereo partly specified)
inactive: [1] 1.05 | S. cerevisiae deletion strains, locus YHR079C, strain IRE1, active compounds read low 1.05 | [2] 1.05 | S. cerevisiae deletion strains, locus YJR066W, strain TOR1, active compounds read low 0.982 | S. cerevisiae deletion strains, locus YLR113W, strain HOG1, active compounds read low 1.02 | S. cerevisiae deletion strains, locus YNL183C, strain NPR1, active compounds read low 0.969 | S. cerevisiae deletion strains, locus YOR231W, strain MKK1, active compounds read low 1.03 | S. cerevisiae deletion strains, locus YPL256C, strain CLN2, active compounds read low 1.03

Nc1nc2ncc(C(=O)O)nc2c(=O)[nH]1
inactive: S. cerevisiae deletion strains, locus YAL013W, strain DEP1, active compounds read low 1.01 | S. cerevisiae deletion strains, locus YBR021W, strain FUR4, active compounds read low 1 | S. cerevisiae deletion strains, locus YBR229C, strain ROT2, active compounds read low 1.01 | S. cerevisiae deletion strains, locus YCL029C, strain bik1, active compounds read low 1.03 | S. cerevisiae deletion strains, locus YDL035C, strain GPR1, active compounds read low 1 | S. cerevisiae deletion strains, locus YDL074C, strain BRE1, active compounds read low 1.01 | S. cerevisiae deletion strains, locus YDL101C, strain DUN1, active compounds read low 1.01 | S. cerevisiae deletion strains, locus YDL134C, strain PPH21, active compounds read low 1.01 | S. cerevisiae deletion strains, locus YDL185W, strain tfp1, active compounds read low 1.04 | S. cerevisiae deletion strains, locus YDL192W, strain arf1, active compounds read low 1.03 | S. cerevisiae deletion strains, locus YDR101C, strain arx1, active compounds read low 1.03 | S. cerevisiae deletion strains, locus YDR162C, strain NBP2, active compounds read low 1.03 | S. cerevisiae deletion strains, locus YDR318W, strain mcm21, active compounds read low 1.02 | S. cerevisiae deletion strains, locus YDR388W, active compounds read low 1.02 | S. cerevisiae deletion strains, locus YDR502C, strain sam2, active compounds read low 1.04 | S. cerevisiae deletion strains, locus YEL061C, strain CIN8, active compounds read low 1.01 | S. cerevisiae deletion strains, locus YER110C, active compounds read low 1.05 | S. cerevisiae deletion strains, locus YER155C, strain BEM2, active compounds read low 1.01 | S. cerevisiae deletion strains, locus YER167W, strain BCK2, active compounds read low 1.01 | S. cerevisiae deletion strains, locus YGL078C, strain dbp3, active compounds read low 1.03 | S. cerevisiae deletion strains, locus YGL086W, strain mad1, active compounds read low 1 | S. cerevisiae deletion strains, locus YGL248W, strain PDE1, active compounds read low 1.02 | S. cerevisiae deletion strains, locus YGR078C, strain PAC10, active compounds read low 1.01 | S. cerevisiae deletion strains, locus YGR135W, strain pre9, active compounds read low 1.01 | S. cerevisiae deletion strains, locus YGR252W, strain gcn5, active compounds read low 1.07 | [1] 1.01 | S. cerevisiae deletion strains, locus YHR079C, strain IRE1 (second series), active compounds read low 1.05 | S. cerevisiae deletion strains, locus YHR094C, strain hxt1, active compounds read low 1.04 | S. cerevisiae deletion strains, locus YHR129C, strain ARP1, active compounds read low 1.01 | S. cerevisiae deletion strains, locus YHR200W, strain rpn10, active compounds read low 1 | S. cerevisiae deletion strains, locus YIL066C, strain RNR3, active compounds read low 1.02 | S. cerevisiae deletion strains, locus YIL073C, strain SPO22, active compounds read low 1.1 | S. cerevisiae deletion strains, locus YIL125W, strain kgd1, active compounds read low 1.03 | S. cerevisiae deletion strains, locus YIR030C, strain dcg1, active compounds read low 1.04 | [2] 1.01 | S. cerevisiae deletion strains, locus YJL134W, strain LCB3, active compounds read low 1.01 | S. cerevisiae deletion strains, locus YJL168C, strain set2, active compounds read low 1.05 | S. cerevisiae deletion strains, locus YJL187C, strain SWE1 (second series), active compounds read low 1.01 | S. cerevisiae deletion strains, locus YJR043C, strain POL32, active compounds read low 0.997 | S. cerevisiae deletion strains, locus YKL009W, strain mrt4, active compounds read low 1.02 | S. cerevisiae deletion strains, locus YKL068W, active compounds read low 1.03 | S. cerevisiae deletion strains, locus YKL085W, strain MDH1 (second series), active compounds read low 1.01 | S. cerevisiae deletion strains, locus YKL085W, strain MDH1, active compounds read low 1.01 | S. cerevisiae deletion strains, locus YKR001C, strain vps1, active compounds read low 1.02 | S. cerevisiae deletion strains, locus YLR039C, strain RIC1, active compounds read low 1.03 | S. cerevisiae deletion strains, locus YLR058C, strain SHM2, active compounds read low 1.01 | S. cerevisiae deletion strains, locus YLR102C, strain apc9, active compounds read low 1.04 | S. cerevisiae deletion strains, locus YLR262C, strain YPT6, active compounds read low 1.03 | S. cerevisiae deletion strains, locus YLR268W, strain sec22, active compounds read low 1.04 | S. cerevisiae deletion strains, locus YLR330W, strain CHS5, active compounds read low 1.01 | S. cerevisiae deletion strains, locus YLR342W, strain FKS1 (second series), active compounds read low 0.998 | S. cerevisiae deletion strains, locus YLR371W, strain rom2, active compounds read low 1.06 | S. cerevisiae deletion strains, locus YLR418C, strain cdc73, active compounds read low 1.03 | S. cerevisiae deletion strains, locus YML016C, strain PPZ1, active compounds read low 1.01 | S. cerevisiae deletion strains, locus YML032C, strain rad52, active compounds read low 1.02 | S. cerevisiae deletion strains, locus YML124C, strain tub3, active compounds read low 1.02 | S. cerevisiae deletion strains, locus YMR078C, strain ctf18, active compounds read low 1.05 | S. cerevisiae deletion strains, locus YMR223W, strain ubp8, active compounds read low 1.03 | S. cerevisiae deletion strains, locus YMR307W, strain GAS1, active compounds read low 1.01 | S. cerevisiae deletion strains, locus YNL067W, strain RPL9B, active compounds read low 1.01 | S. cerevisiae deletion strains, locus YNL153C, strain GIM3, active compounds read low 1.01 | S. cerevisiae deletion strains, locus YNL233W, strain BNI4, active compounds read low 1 | S. cerevisiae deletion strains, locus YNL250W, strain rad50, active compounds read low 1.03 | S. cerevisiae deletion strains, locus YNL271C, strain bni1, active compounds read low 1.03 | S. cerevisiae deletion strains, locus YNL298W, strain CLA4, active compounds read low 1.04 | S. cerevisiae deletion strains, locus YNL307C, strain MCK1, active compounds read low 1.06 | S. cerevisiae deletion strains, locus YNL322C, strain KRE1, active compounds read low 1.01 | S. cerevisiae deletion strains, locus YNR052C, strain pop2, active compounds read low 1.03 | S. cerevisiae deletion strains, locus YOL012C, strain htz1 1.02 | S. cerevisiae deletion strains, locus YOL147C, strain pex11, active compounds read low 1.04 | S. cerevisiae deletion strains, locus YOR061W, strain CKA2, active compounds read low 1.02 | S. cerevisiae deletion strains, locus YOR069W, strain VPS5, active compounds read low 1.01 | S. cerevisiae deletion strains, locus YOR136W, strain idh2, active compounds read low 1.04 | S. cerevisiae deletion strains, locus YOR144C, strain elg1, active compounds read low 1.03 | S. cerevisiae deletion strains, locus YOR184W, strain ser1, active compounds read low 1.04 | S. cerevisiae deletion strains, locus YOR316C, strain cot1, active compounds read low 1.06 | S. cerevisiae deletion strains, locus YPL055C, strain LGE1, active compounds read low 1.01 | S. cerevisiae deletion strains, locus YPR119W, strain clb2, active compounds read low 1.03 | S. cerevisiae deletion strains, locus YPR141C, strain kar3, active compounds read low 1.02 | S. cerevisiae deletion strains, locus YPR163C, strain tif3, active compounds read low 1.05 | S. cerevisiae deletion strains, locus YPR167C, strain met16, active compounds read low 1.06 | S. cerevisiae deletion strains, strain wtn01, active compounds read low 1.02 | S. cerevisiae strains, strain wild type, active compounds read low 1.01
